Pf growth 48h: P. falciparum growth inhibition at 48 hours (one generation); P. falciparum luciferase growth in erythrocytes, 48 h; Potency, µM (titrated, usually from 28.7 µM), for the others: at the highest dose activity change, negative = inhibition, most hits filed as inhibitors; hit rate 5.9% among 310,000; AID 504832; note: potency is the fitted concentration of half-maximal effect; % is set by controls: 0 for no effect and ±100 for the full control effect
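A one-generation exposure of luciferase-tagged malaria parasites in RPMI 1640/Albumax erythrocyte culture, 37 C and 5% CO2. Inhibition is inferred from decreased luminescence after adding detection reagent.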
Cycloheximide cs: affects cycloheximide protein synthesis inhibition readout, counter-screen; cell reporter, cycloheximide protein synthesis inhibition counterscreen; hit rate 12% among 300,000; max response, %; AID 2314; in the data active = max response mostly above about 13%, no sharp cut-off; inactive = mostly below about 14%; note: read at 38.3 µM for the half of the compounds with a filed dose; 0% is about no effect
Pf growth 96h: P. falciparum growth inhibition at 96 hour, primary screen for plastid delayed-death inhibitors; P. falciparum luciferase reporter growth, 96 h; Potency, µM (series often up to 28.7 µM), without a hit: top-dose activity change, negative = inhibition, actives largely listed as inhibitors; hit rate 6.9% among 320,000; AID 504834; note: potency is the fitted concentration of half-maximal effect; % is set by controls: 0 for no effect and ±100 for the full control effect
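Parasite growth measured via integrated firefly luciferase reporter in P. falciparum. Infected erythrocytes at 2% hematocrit, 0.05% parasitemia final were treated 96 hours at 37 C under 5% CO2, and luminescence was read.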
HCMV antiviral: blocks human cytomegalovirus replication; hit rate 4.5% among 410,000; AID 1259415; activity change, negative = inhibition, % at 57.5 µM; HFF cells, HCMV-luciferase reporter, 72 h; hits give low values; in the data active = activity change below about -60%; inconclusive = no clear call, values can overlap the other calls; inactive = above about -39%; note: % is set by controls: 0 for no effect and ±100 for the full control effect
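Inhibition of viral replication was scored as loss of reporter luminescence in HFFs infected with HCMV-luciferase (MOI 1 PFU/cell) for 72 h; compounds tested at 2 doses, normalized to buffer and Salinomycin controls.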
Shiga toxin inh: Shiga toxin inhibition. Vero cells, Shiga toxin protein synthesis inhibition reporter. inhibition, % at 38.7 µM. hit rate 9.2% among 290,000; in the data active = inhibition mostly above about 28%, no sharp cut-off; inactive = mostly below about 43%; note: 0% is about no effect
An asterisk follows results filed as active; u = inconclusive; x = no result given. Most compounds without a hit are left out; they make up all but 20% or so of the library. Unless noted, calls come from the whole dose curve; as a rule, active = well fitted inhibition curve with a large enough effect; inconclusive = small, poorly fitted or top-dose-only effect, or another doubt; inactive = no such curve, though single readings can be large or run the other way.

SMILES | Pf growth 48h | Cycloheximide cs | Pf growth 96h | HCMV antiviral | Shiga toxin inh
CN1CCN(C2CN(Cc3cn(Cc4ccccc4)nn3)S(=O)(=O)C2)CC1 (stereo not drawn) | x | x | x | -1 | x
CCCCCCn1c(CN2CCN(CCO)CC2)nc2c1c(=O)n(C)c(=O)n2C | u | 1 | -14% | 5 | -10
O=C(c1ccco1)N1CCN(Cc2cc(=O)oc3cc(O)ccc23)CC1 | 5% | x | u | -14 | x
Oc1ccc(C[C@@H]2CNCCN2CCc2cc(C(F)(F)F)cc(C(F)(F)F)c2)cc1 | 8.3µM* | x | u | 12 | x
CC(Sc1nnnn1-c1ccccc1)C(=O)Nc1ccccc1-c1ccccc1 (stereo not drawn) | u | -1 | 2.9µM* | u | -10
COc1cc(OC)cc(C(=O)Nc2nc(CC(=O)NCc3ccc(F)cc3)cs2)c1 | u | x | 12µM* | 2 | x
COc1ccc(-c2nc(-c3ccc(O)cc3O)cs2)cc1OC | -15% | 30* | u | 28 | 55*
COc1ccc(-c2ncc(CN3CCC(CO)(Cc4cccc(OC)c4)CC3)cn2)cc1 | 10µM* | 8 | u | 0 | 27
CC[C@@]12C(=O)N(c3cccc(Br)c3)C(=O)N1[C@H](c1ccc(Cl)cc1)[C@@H]1C(=O)N(C3CCCCC3)C(=O)[C@@H]12 | u | -1 | 8.3µM* | -19 | -1
COc1ccc(C(=O)NC(=O)Nc2cc(C)ccn2)cc1 | 235% | 34* | x | u | 77*
CCOC(=O)C1(CCOc2ccccc2)CCN(Cc2cccn2-c2cccnc2)CC1 | u | -2 | -33% | -72* | -11
CCc1ccc(NC(=O)C2CCC(CNS(=O)(=O)c3ccc4c(c3)C(C)(C)C(=O)N4C)CC2)cc1 (stereo not drawn) | x | x | x | -12 | x
CCOC(=O)C1(Cc2ccccc2)CCN(Cc2cccn2-c2cccnc2)CC1 | u | -2 | u | -15 | -7
CCN(CC(=O)Nc1ccc(NC(C)=O)cc1)C(=O)C1COc2ccccc2O1 (stereo not drawn) | -13% | -4 | 37% | -20 | -12
COc1cccc(OCc2cc(C(=O)NCc3cnc4ccccn34)no2)c1 | u | 5 | u | u | -8
CCOC(=O)C1CCCN(C(=O)c2cc(-c3ccccc3)on2)C1 (stereo not drawn) | 181% | 42* | x | 32 | 79*
CC1(C)CC(=O)C2=C(C1)NC(SCC(=O)Nc1ccccc1)=C(C#N)C2c1ccco1 (stereo not drawn) | u | 0 | x | u | -14
O=C(CSCc1ccc(Cl)cc1)Nc1ccc(O)cc1C(=O)O | 0% | 4 | 380% | 6 | -14
CCCN1CCC(=O)N(CCSc2ccccc2)CC1 | 242% | 40* | 441% | 76 | 44*
COC(=O)C1=C(c2ccc(OCc3ccccc3)cc2)C[C@@H]2CC[C@H]1N2C(=O)NCc1ccc(F)cc1 | x | x | x | -39 | x
CNC(=O)NC(=O)Cn1cnc2sc(-c3ccccc3)cc2c1=O | 36% | -3 | 68% | 28 | 22
Cc1ccc(C2NC(=O)c3c(sc4c3CCN(C)C4)N2)s1 (stereo not drawn) | -26% | 33* | u | -2 | 67*
CN(C)c1cccc(C(=O)NNC(=O)CN2C(=O)C3CC=CCC3C2=O)c1 (stereo not drawn) | x | x | x | -37 | x
CCN(CC)c1ccc(C(=O)N/N=C/c2ccccc2OC(F)F)cc1 | 10µM* | 26* | u | -36 | 28
O=C(N/N=C/c1cc(Cl)ccc1O)c1cccnc1 | 3.3µM* | 13* | u | u | 25
SMILES | Pf growth 48h | Cycloheximide cs | Pf growth 96h | HCMV antiviral | Shiga toxin inh
O=C1NC(=O)/C(=C/c2ccco2)N1 | 29% | x | 41% | 3 | x
CC(=O)Nc1n[nH]c(=S)s1 | x | x | x | -30 | x
COC(=O)Nc1ccc(S(=O)(=O)NNC(=O)c2c(O)c3ccccc3n(C)c2=O)cc1 | 34% | -4 | 11% | 42 | -5
CS(=O)(=O)c1ccc2nc(NC(=O)CN3CCC(Cc4ccccc4)CC3)sc2c1 | -1% | -6 | 33% | -85* | 8
Cc1ccc(S(=O)(=O)NC(CC(C)C)C(=O)Nc2nccs2)cc1 (stereo not drawn) | u | -2 | x | -20 | -47
O=C(Nc1ccccc1)OC1CC2CC1C1CCCC21 (stereo not drawn) | 143% | 51* | 35% | 124 | 94*
Cc1cc(C)c(C(=O)Nc2ccccc2)c(SCC(=O)Nc2ccc(Br)cc2C)n1 | x | x | x | -69* | x
O=c1[nH]nc(SCc2ccccc2)n1C1CC2C=CC1C2 (stereo not drawn) | -8% | 2 | -8% | 7 | 18

Screening results (PubChem)
